In PubChem BioAssay AID811 (The Scripps Research Institute Molecular Screening Center, 2007):
The whole screen tested about 16,000 compounds, of which about 10 (0.06%) were called active. Cut-off read from the data, not from the text of the source: active = inhibition above about 45%; inactive = the rest. Only a selection was taken, and actives are over-represented in it overall.

Target: Toll-like receptor 4 (Homo sapiens) (UniProt O00206)
Experiment: blocks binding of human TLR4 to MyD88 (AID 811)
Details: Cell-based TLR4-MyD88 binding inhibition assay; at 10 µM; hits give high values

Toll-like receptor 4 (Homo sapiens), sequence (O00206 whole entry, looked up): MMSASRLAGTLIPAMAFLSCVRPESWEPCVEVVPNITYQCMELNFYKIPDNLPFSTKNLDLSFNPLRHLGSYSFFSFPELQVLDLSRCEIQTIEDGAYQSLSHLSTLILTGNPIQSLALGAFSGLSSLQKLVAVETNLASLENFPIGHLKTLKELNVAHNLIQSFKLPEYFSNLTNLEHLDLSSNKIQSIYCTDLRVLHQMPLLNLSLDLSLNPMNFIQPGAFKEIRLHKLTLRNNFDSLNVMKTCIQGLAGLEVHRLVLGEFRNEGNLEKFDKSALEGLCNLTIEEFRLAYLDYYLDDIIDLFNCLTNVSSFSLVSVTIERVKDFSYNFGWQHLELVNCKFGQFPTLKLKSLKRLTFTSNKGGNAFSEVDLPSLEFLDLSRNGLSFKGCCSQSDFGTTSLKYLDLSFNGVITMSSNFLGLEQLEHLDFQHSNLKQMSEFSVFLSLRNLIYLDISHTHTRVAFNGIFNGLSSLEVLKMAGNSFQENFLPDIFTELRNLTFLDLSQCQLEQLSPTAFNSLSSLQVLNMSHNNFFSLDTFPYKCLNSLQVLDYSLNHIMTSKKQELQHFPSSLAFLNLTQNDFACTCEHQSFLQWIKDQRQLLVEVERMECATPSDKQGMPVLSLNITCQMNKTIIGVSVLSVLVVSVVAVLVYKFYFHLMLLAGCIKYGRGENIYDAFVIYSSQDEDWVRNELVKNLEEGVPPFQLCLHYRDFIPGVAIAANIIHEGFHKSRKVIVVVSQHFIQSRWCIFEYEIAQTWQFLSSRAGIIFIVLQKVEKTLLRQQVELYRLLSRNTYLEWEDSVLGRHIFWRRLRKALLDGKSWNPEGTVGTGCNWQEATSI

inhibition, inactive:
COC(OC)c1ccnc(SCC(=O)Nc2ccc(C(C)C)cc2)n1 -8.52%
CCCN(CCC)S(=O)(=O)c1ccc(C(=O)O/N=C(\C)c2ccccc2O)cc1 0.96%
CC(C)(C)NC(=O)N/N=C/c1[nH]ncc1Br 20.8%
Cc1nnc(Sc2ccc([N+](=O)[O-])c(Sc3nnc(C)s3)n2)s1 -6.36%
CCc1cnc(NS(=O)(=O)c2cc(Cl)sc2Cl)nc1-c1c(F)cccc1F -8.06%
O=C(NNc1ccccc1C(F)(F)F)NS(=O)(=O)c1ccc(Cl)cc1 2.98%
CC1(C)CC(=O)C=C(N2CCOCC2)C1 -0.03%
Cc1cc(-c2noc(-c3cccs3)n2)no1 -6.63%
Cc1ccccc1C(=O)NNC(=O)c1ccccc1C1=NCCCN1 4.96%
CSc1sc(C(N)=O)cc1C#N -2.28%
N#C/C(=C\c1ccsc1Sc1ccc(Cl)cc1)S(=O)(=O)c1ccc(Cl)cc1 -3.72%
CC1(C)CC(=O)c2c(NCc3ccco3)sc(C#N)c2C1 8.27%
O=c1[nH]c2c(=O)[nH]c(=S)[nH]c2nc1/C=C(\O)c1ccccc1 -4.76%
Cc1ccc(S(=O)(=O)NNC(=O)c2ccccc2N)cc1 -4.45%
NS(=O)(=O)c1cccc(NC(=O)c2ccccc2)c1 2.32%
CCOC(=O)c1cc(C)n(-c2cccc([N+](=O)[O-])c2)c1-c1ccccc1 -2.88%
Cn1c(CN2C(=O)CSc3ccc(C(F)(F)F)cc32)nnc1SCC(=O)c1ccccc1 -0.94%
CCOC(=O)c1cnc2c(S(=O)(=O)C(C)C)csc2c1Sc1cccc(Cl)c1 -1.87%
CC(C)(C)NC(=O)[C@@H]1C[C@@H]2CCCC[C@@H]2CN1C(=O)c1ccno1 2.92%
CCN(CCN1C(=O)CCC1=O)c1cccc(NC(C)=O)c1 -4.21%
COc1ccc(OCCC(=O)NNC(=S)Nc2cc(Cl)ccc2Cl)cc1 -3.16%
CCOC(=O)c1c(NS(=O)(=O)c2cccc3nsnc23)sc(C)c1C -17.3%
O=C1C=C(SCC(=O)c2ccccc2)SC(c2ccc(Cl)cc2)C1 (stereo not given) -2.02%
O/N=C/c1sccc1Oc1ccccc1 0.35%
COC(=O)c1cnc(Oc2ccc(N)cc2)cc1C(F)(F)F -9.53%
NC(=NC(=O)CCn1c(=O)oc2ccccc21)c1cc(Cl)cc(Cl)c1 -2.8%
Cn1cnnc1SC/C=C/c1ccccc1 -13.5%
O=C(O)c1ccccc1/C=N/Nc1cc(Cl)ccc1Cl -2.5%
Cc1c(S(=O)(=O)c2ccc(Cl)cc2)csc1C(=O)Nc1ccc2c(c1)OCCO2 -2.01%
N#Cc1nccnc1N1CCN(c2ccccc2)CC1 10.5%
C=CCn1c(SCC(=O)Nc2nnc(-c3cccs3)s2)nnc1-c1ccco1 -3.96%
O=C(Nc1ccc(OCc2ccccc2)cc1)Nc1ccc2c(c1)C(=O)OC2 -6.75%
COC(C)(OC)c1ccc(C#N)c(=S)[nH]1 -5.59%
N#Cc1c(C(F)(F)F)cc(-c2cccs2)nc1N1CCCCC1 -4.83%
COC(=O)/C=C/c1cn(C2OCC(CO)C2O)c(=O)[nH]c1=O (stereo not given) 5.73%
